“And” between values parts separate entries of the source, which are not always exact repeats. Equal values may be shown once. Records with an inconclusive call do not appear. The source made the active and inactive calls. Calls come from the whole dose curve; as a rule, active = well fitted curve in the direction sought with a large enough effect; inconclusive = small, poorly fitted or top-dose-only effect, or another doubt; inactive = no such curve, though single readings can be large; an effect the other way counts as inactive or inconclusive.
Key:
TAB109 = test: qHTS profiling for inhibitors of Plasmodium falciparum proliferation (AID 504749);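 note: 0% = DMSO vehicle and full inhibition = artemisinin control; nearly all actives have a fitted effect of over 60% in size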; settings: P. falciparum in erythrocytes, SYBR Green DNA, 72 h; series mostly up to 28.7 µM
Summary of the method: (§1)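 Readout was DNA-dye fluorescence from lysed cultures, ex 485/em 535 nm. Parasitized red cells had grown 72 h with compound; data scaled between 0.29 uM artemisinin and DMSO wells and corrected using vehicle-only plates.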

TAB165 = test: as above; settings: P. falciparum in erythrocytes, SYBR Green DNA, 72 h; series mostly up to 28.7 µM
Summary of the method: as §1

CRL-7250 = normal cell line; test: Cytotoxic Profiling of Annotated Libraries Using Quantitative High-Throughput Screening (AID 1296008); settings: Five cell lines viability, CellTiter-Glo ATP luminescence, 48-72 h; max response: active compounds read low; note: nearly all actives have a fitted effect of over 60% in size; note: potency is the fitted concentration of half-maximal effect; for max response: % is set by controls: 0 for no effect and ±100 for the full control effect
Summary of the method: (§2)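 Cells exposed to compounds for 48 or 72 hr at 37 degrees Celsius. Viability read as ATP-coupled luminescence with CellTiter-Glo after 10 min at room temperature.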

HEK293 = test: as above; settings: Five cell lines viability, CellTiter-Glo ATP luminescence, 48-72 h; max response: active compounds read low
Summary of the method: as §2

HaCat [1] = test: as above; settings: Five cell lines viability, CellTiter-Glo ATP luminescence, 48-72 h; max response: active compounds read low
Summary of the method: as §2

NIH3T3 [2] = test: as above; settings: Five cell lines viability, CellTiter-Glo ATP luminescence, 48-72 h; max response: active compounds read low
Summary of the method: as §2

HACAT [3] = test: qHTS assay to identify novel small-molecules to repurpose for Merkel cell carcinoma treatment (AID 1296009); settings: MCC and control cell lines, CellTiter-Glo viability, 72 h; at 44.8 µM (top of the series) unless noted; note: nearly all actives have a fitted effect of over 60% in size
Summary of the method: (§3)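 Cells were incubated with compound for 72 hr at 37 degree celsius before CellTiter-Glo addition. Luminescence was normalized with no-cell wells as full cytotoxicity and DMSO as baseline.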

MCC-13 = test: as above; settings: MCC and control cell lines, CellTiter-Glo viability, 72 h; series mostly up to 46 µM
Summary of the method: as §3

MKL-1 = test: as above; settings: MCC and control cell lines, CellTiter-Glo viability, 72 h; series mostly up to 46 µM
Summary of the method: as §3

MKL-2 = test: as above; settings: MCC and control cell lines, CellTiter-Glo viability, 72 h; series mostly up to 46 µM
Summary of the method: as §3

UISO = test: as above; settings: MCC and control cell lines, CellTiter-Glo viability, 72 h; series mostly up to 46 µM
Summary of the method: as §3

WaGa = test: as above; settings: MCC and control cell lines, CellTiter-Glo viability, 72 h; series mostly up to 46 µM
Summary of the method: as §3

C33A = test: Primary qHTS to identify gynecologic anti-cancer compounds using libraries of approved drugs and bioactive compounds (AID 1345084); settings: Gynecologic cancer cell panel viability, ATPlite luminescence, 48 h; series mostly up to 57.5 µM; note: nearly all actives have a fitted effect of over 55% in size; note: potency is the fitted concentration of half-maximal effect
Summary of the method: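 Five-concentration response, 48 h; readout is ATP-driven luciferase luminescence.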

KB-3-1 = test: Cytotoxic Profiling of Annotated Libraries Using Quantitative High-Throughput Screening (AID 1296008); settings: Five cell lines viability, CellTiter-Glo ATP luminescence, 48-72 h; max response: active compounds read low; note: nearly all actives have a fitted effect of over 60% in size; note: potency is the fitted concentration of half-maximal effect; for max response: % is set by controls: 0 for no effect and ±100 for the full control effect
Summary of the method: as §2

MCC-26 = test: qHTS assay to identify novel small-molecules to repurpose for Merkel cell carcinoma treatment (AID 1296009); settings: MCC and control cell lines, CellTiter-Glo viability, 72 h; series mostly up to 46 µM; note: nearly all actives have a fitted effect of over 60% in size
Summary of the method: as §3

NIH3T3 [4] = test: as above; settings: MCC and control cell lines, CellTiter-Glo viability, 72 h; at 44.8 µM (top of the series) unless noted
Summary of the method: as §3

SC27B = test: qHTS profiling for inhibitors of Plasmodium falciparum proliferation (AID 504749);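 note: 0% = DMSO vehicle and full inhibition = artemisinin control; nearly all actives have a fitted effect of over 60% in size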; settings: P. falciparum in erythrocytes, SYBR Green DNA, 72 h; series mostly up to 28.7 µM
Summary of the method: as §1

TAB113 = test: as above; settings: P. falciparum in erythrocytes, SYBR Green DNA, 72 h; series mostly up to 28.7 µM
Summary of the method: as §1

W2 = test: as above; settings: P. falciparum in erythrocytes, SYBR Green DNA, 72 h; series mostly up to 28.7 µM
Summary of the method: as §1

HEK293T = test: qHTS assay to identify novel small-molecules to repurpose for Merkel cell carcinoma treatment (AID 1296009); settings: MCC and control cell lines, CellTiter-Glo viability, 72 h; at 44.8 µM (top of the series) unless noted; note: nearly all actives have a fitted effect of over 60% in size
Summary of the method: as §3

CC(C)c1ccc2oc3nc(N)c(C(=O)O)cc3c(=O)c2c1
active: Potency (C33A) 8.91 µM
inactive: Potency (TAB109) | Potency (TAB165) | outcome (CRL-7250) | max response (HEK293) 4.19% and -0.504% | max response (HaCat [1]) -17.6% | outcome (HaCat [1]) | max response (NIH3T3 [2]) -24.8% and -20.9% | outcome (HACAT [3]) | Potency (MCC-13) | Potency (MKL-1) | Potency (MKL-2) | Potency (UISO) | Potency (WaGa)

c1cnc2cc3c(cc2n1)C1CNCC3C1
inactive: max response (CRL-7250) -23.9% and -2.72% | max response (HEK293) -2.74% and -10.4% | max response (HaCat [1]) 2.53% | outcome (HaCat [1]) | max response (KB-3-1) 3.64% and -1.73% | outcome (KB-3-1) | max response (NIH3T3 [2]) 4.61% | outcome (NIH3T3 [2]) | outcome (HACAT [3]) | Potency (MCC-13) | Potency (MCC-26) | Potency (MKL-1) | Potency (MKL-2) | outcome (NIH3T3 [4]) | Potency (UISO) | Potency (WaGa) | Potency (C33A)

CC(S)C(=O)NCC(=O)O (stereo not given)
inactive: Potency (SC27B) | Potency (TAB109) | Potency (TAB113) | Potency (TAB165) | Potency (W2) | outcome (CRL-7250) | max response (HEK293) -0.0067% and -3.71% | max response (HaCat [1]) -2.01% | outcome (HaCat [1]) | max response (KB-3-1) 5.7% | max response (NIH3T3 [2]) 0.885% and -1.07% | outcome (HACAT [3]) | Potency (MCC-13) | Potency (MKL-1) | Potency (MKL-2) | Potency (UISO) | Potency (WaGa) | Potency (C33A)

COc1ccc(C2(C#N)CCC(C(=O)O)CC2)cc1OC1CCCC1 (stereo not given)
inactive: Potency (SC27B) | Potency (TAB109) | Potency (TAB113) | Potency (TAB165) | Potency (W2) | outcome (CRL-7250) | max response (HEK293) 4.74% | outcome (HEK293) | outcome (HaCat [1]) | max response (NIH3T3 [2]) 4.78% and 4.09% | outcome (HACAT [3]) | outcome (HEK293T) | Potency (MCC-13) | Potency (MCC-26) | Potency (MKL-1) | Potency (MKL-2) | Potency (UISO) | Potency (WaGa) | Potency (C33A)

COc1ccccc1N1CCN(CCN(C(=O)C2CCCCC2)c2ccccn2)CC1
inactive: outcome (CRL-7250) | max response (HEK293) 3.7% | max response (HaCat [1]) 1.26% and -29.9% | max response (KB-3-1) -8.11% and 2.92% | max response (NIH3T3 [2]) -13.5% | outcome (NIH3T3 [2]) | Potency (MCC-13) | Potency (MKL-1) | Potency (MKL-2) | outcome (NIH3T3 [4]) | Potency (UISO) | Potency (WaGa) | Potency (C33A)

CCN(CC)CCOc1ccc(Cc2ccccc2)cc1
active: Potency (HEK293) 8.33 µM
inactive: Potency (SC27B) | Potency (TAB109) | Potency (TAB113) | Potency (TAB165) | max response (CRL-7250) -29.7% | max response (HaCat [1]) -17.2% | outcome (HaCat [1]) | max response (NIH3T3 [2]) -6.6% | outcome (HACAT [3]) | Potency (MCC-13) | Potency (MCC-26) | Potency (MKL-1) | Potency (MKL-2) | Potency (UISO) | Potency (WaGa) | Potency (C33A)

C[C@@H](N)C1CCC(C(=O)Nc2ccncc2)CC1 (stereo not given in full)
inactive: max response (CRL-7250) -11.2% | outcome (HEK293) | outcome (HaCat [1]) | max response (KB-3-1) -5.62% | max response (NIH3T3 [2]) -5.63% | outcome (HACAT [3]) | outcome (HEK293T) | Potency (MCC-13) | Potency (MKL-1) | Potency (MKL-2) | Potency (UISO) | Potency (WaGa)

OC(CN1CCN(c2cccc(Cl)c2)CC1)C(c1ccccc1)c1ccccc1 (stereo not given)
inactive: max response (CRL-7250) -4.87% | max response (HaCat [1]) -65.8% and -1.92% | max response (KB-3-1) -12.1% and -1.2% | max response (NIH3T3 [2]) -14.3% | outcome (NIH3T3 [2]) | Potency (MCC-13) | Potency (MCC-26) | Potency (MKL-1) | outcome (NIH3T3 [4]) | Potency (UISO) | Potency (WaGa) | Potency (C33A)
active: Potency (HEK293) 9.35 µM

Nc1ccc(S(N)(=O)=O)cc1
inactive: Potency (SC27B) | Potency (TAB109) | Potency (TAB113) | Potency (TAB165) | Potency (W2) | max response (CRL-7250) -3.82% and 0.627% | max response (HEK293) 0.928% and -22.2% | outcome (HaCat [1]) | max response (KB-3-1) 4.1% and 2.9% | max response (NIH3T3 [2]) -7.64% | outcome (NIH3T3 [2]) | outcome (HACAT [3]) | Potency (MCC-13) | Potency (MCC-26) | Potency (MKL-1) | Potency (MKL-2) | outcome (NIH3T3 [4]) | Potency (UISO) | Potency (WaGa) | Potency (C33A)

Cc1nccn1CC1CCc2c(c3ccccc3n2C)C1=O (stereo not given)
inactive: max response (CRL-7250) -48.9% and -2.23% and -14.6% | max response (HEK293) -1.64% and -12.7% and -0.203% | max response (HaCat [1]) -3.6% and 4.03% | outcome (HaCat [1]) | max response (KB-3-1) -3.61% and -19.2% | outcome (KB-3-1) | max response (NIH3T3 [2]) -4.36% and -4.32% and -0.458% | outcome (HACAT [3]) | Potency (MCC-13) | Potency (MCC-26) | Potency (MKL-1) | Potency (MKL-2) | Potency (UISO) | Potency (WaGa) | Potency (C33A)

O=c1c(O)c(-c2ccc(O)cc2O)oc2cc(O)cc(O)c12
inactive: max response (CRL-7250) -3.27% | max response (HEK293) 4.53% | outcome (HaCat [1]) | max response (KB-3-1) -10.8% | max response (NIH3T3 [2]) -16.7% | outcome (HACAT [3]) | Potency (MCC-13) | Potency (MCC-26) | Potency (MKL-1) | Potency (MKL-2) | Potency (UISO) | Potency (WaGa)

Source: PubChem BioAssay (NCATS)
